Screens deposited in PubChem BioAssay by Center for Chemical Genomics, University of Michigan.
This is one part of a sample in which hits are shown more often than they occur.
Dicer inh – inhibitors of Dicer pre-microRNA processing, primary screen, biochemical, cat-ELCCA, chemiluminescence. Endoribonuclease Dicer (Homo sapiens), Q9UPY3. actives 6% (n = 47,000). AID 1347074, 2019. z-score at 25 µM. cat-ELCCA pre-miR-21 Dicer processing; stronger effect = higher value; in the data active means z-score above about 3, passing the limit was not always enough;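 further: higher signal means more uncleaved substrate so more Dicer inhibition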
Hits are given with their value; n = inactive.

SMILES	Dicer inh
CCOC(=O)C1CCN(c2ncnc3scc(-c4ccccc4)c23)CC1	n
Cc1ccc(NC(=O)c2cc(Br)cc3c2OCC3)cc1	n
O=C(CC1(O)C(=O)N(CCc2ccccc2)c2ccc(Cl)cc21)c1ccccc1O (stereo not drawn)	n
Brc1ccccc1CN1CCN(Cc2ccco2)CC1	n
CCOC(=O)C1=C(C)NC(SCC(=O)c2ccccc2)=C(C#N)C1CC(C)C (stereo not drawn)	n
C=CCN1C(C(=O)c2ccccc2)=C(OC(C)=O)c2ccccc2S1(=O)=O	n
N#C/C(=C\N1CCC(n2cccc2)CC1)S(=O)(=O)c1ccc(Cl)cc1	n
Cc1c(/C=N/NC(=O)NCc2ccc(Cl)cc2)sc2ccccc12	n
c1cncc(CN2CNc3nc4ccccc4n3C2)c1	3.01
C[C@]12CC=CCC1CCC1C2CC[C@](C)(C(=O)O)C1/C=C1/Nc2ccccc2C1=O (stereo partly drawn)	3.9
Cc1ccc2oc(=O)n(Cc3ccc(OC(C)C)cc3)c2c1	3.17
CC1=C(C(=O)OCCOC(C)C)C(c2cccc(Cl)c2)C2=C(CC(c3cccs3)CC2=O)N1 (stereo not drawn)	n
COc1ccc(/C(O)=C2/C(=O)C(=O)N(CCCN(C)C)C23C(=O)N(C)c2ccccc23)cc1 (stereo not drawn)	3.7
CC1=C(C(=O)OC2CCCC2)C(c2cccc(O)c2)C2=C(CC(C)(C)CC2=O)N1 (stereo not drawn)	n
FC(F)(F)Oc1ccc(NCn2nnc3ccccc32)cc1	3.6
COc1ccc(OC)c(CN2CCN(S(=O)(=O)c3ccc(Cl)cc3)CC2)c1	3.07
COC(=O)CNC(=O)c1ccncc1Br	n
COc1ccc(-n2c(CCC(=O)O)ccc2-c2cccs2)cc1	n
Cc1ccc2oc(C(=O)OCC(C)(C)CN(C)C)cc2c1	n
CCCn1c(=O)c(C#N)cn(-c2ccccc2C)c1=O	n
COC(=O)Cc1[nH]nc2c1C1(CCOC1C)C(C#N)=C(N)O2 (stereo not drawn)	n
Cc1ccc(CN2C(=O)C(O)(CC(=O)c3ccncc3)c3cc(Cl)ccc32)cc1 (stereo not drawn)	4.99
Cc1ccc(OCc2nc(-c3ccc(C)cc3)no2)cc1	n
CC(C)(C)c1cc2nc(C(F)(F)F)cc(SCCOC(=O)c3cccs3)n2n1	n
N#C/C(=C\N1CCc2ccccc2C1)C(=O)c1cccs1	n
SMILES	Dicer inh
NC1=NCC2c3ccccc3Cc3ccccc3N12 (stereo not drawn)	n
CC(=O)n1nc(C)c(Sc2ccc(C(F)(F)F)cn2)c1C	n
O=C(CSCC(=O)c1ccccc1)c1ccccc1	n
COC(=O)C1=C(C)NC2=C(C(=O)CC(c3ccc(OC)cc3)C2)C1c1ccc(OC)c(OC)c1 (stereo not drawn)	n
CN1C(=O)c2cccc3c(S(=O)(=O)NCCCCCC(=O)O)ccc1c23	n
Cn1c(S(=O)(=O)Cc2ccc(Cl)cc2)nc2ccccc21	n
CCOC(=O)NC(c1ccccc1)(C(F)(F)F)C(F)(F)F	n
NC(=O)C1CCN(C(=O)CN(CC(=O)N2CCC(C(N)=O)CC2)Cc2ccco2)CC1	n
O=C(Nc1ccc(F)c(Cl)c1)c1cc2nc(-c3ccco3)cc(C(F)(F)F)n2n1	n
CSc1sccc1/C=C(/C#N)C(=O)c1cccs1	n
c1ccc(-c2nc(NC3CCCCC3)c3ccccc3n2)cc1	n
N/C(=N\NS(=O)(=O)c1ccccc1Cl)c1ccccn1	n
COC(=O)c1csc(S(=O)(=O)Nc2ccc(Cl)cc2)c1OC	n
COC(=O)C1=NOC2(CC(=O)N(c3ccc(Br)cc3)C2=O)C1 (stereo not drawn)	n
c1cc(CSC2=NCCS2)nc(CSC2=NCCS2)c1	n
COc1cccc(Sc2nc(SC)nc(Sc3cccc(OC)c3)c2C#N)c1	n
CCCc1n(CC(O)COc2ccc(F)cc2)c2ccccc2[n+]1C (stereo not drawn)	3.7
COc1ccc(-c2nc3cc(OC)c(OC)cc3c(=O)o2)cc1	n
CCOC(=O)NC(=S)Nc1ccc(C(C)(C)C)cc1Cl	n
Cc1ccc(CC2CC(=O)N(Cc3ccco3)C2=O)cc1 (stereo not drawn)	3.6
Nc1cccc(-c2nc3ccc(N)cc3s2)c1	n
Clc1ccc(N2CCN(C3=Cc4ccccc4CC3)CC2)cc1Cl	n
COC(=O)c1ccccc1NC(=S)Nc1ccc(Cl)cn1	n
Cc1c(C)c(C)c(C(=O)CCCC(=O)O)c(C)c1C	n
Cc1nc(-c2cc(C#N)c(Sc3ccccc3)nc2C)cs1	n
SMILES	Dicer inh
CC(C)(CO)NC(=O)CC(=O)NC(C)(C)CO	n
O=c1cc(O)c2cc([N+](=O)[O-])ccc2n1CCc1ccccc1	n
O=S(=O)(c1ccc2c(c1)OCCO2)N1CCN(Cc2ccc3c(c2)OCO3)CC1	n
COC(=O)c1cn(C(=O)COc2ccc(Cl)cc2)c2ccccc12	n
Cc1nnc(N2C(=O)C(O)=C(C(=O)c3ccco3)C2c2ccc(Cl)cc2)s1 (stereo not drawn)	4.2
O=C(O)/C=C/C(=O)Nc1ccc(C(=O)O)c(O)c1	4.68
O=C(O)CCSc1cccc2ccccc12	n
c1csc(CNc2nc3ccccc3n2CCN2CCOCC2)c1	n
COC(=O)C1=C(C)NC2=C(C(=O)CC(c3ccc(OC)c(OC)c3)C2)C1c1ccc(SC)cc1 (stereo not drawn)	n
CN(C)/C=C/C(=O)c1ccc(Cl)c(Cl)c1	4.92
O=C(O)CC1S/C(=N\N=C\c2ccccc2Cl)NC1=O (stereo not drawn)	n
Cn1cnc([N+](=O)[O-])c1Sc1ccc(F)cc1	n
CCOC(=O)c1nc(C)sc1C(=O)/C=C/N(C)C	n
COc1ccc(C(=O)c2c(NC(=O)CCC(=O)O)sc3c2CCN(C(=O)OC(C)(C)C)C3)cc1	n
COc1ccc(C2=NN3C(C2)c2ccccc2OC3c2ccncc2)cc1OC (stereo not drawn)	n
COC(=O)c1cc(OC)c(OC)cc1NC(=O)CCC(=O)O	n
N#Cc1c(-c2ccccc2)nc(SCc2ccccc2)[nH]c1=O	n
CCOC(=O)c1cc(CC)sc1NC(=O)Cn1c(=O)sc2ccccc21	n
CSc1nn2c(=O)c(Cc3ccccc3)nnc2s1	3.19
COc1ccc(NC(=O)c2c(C)oc3c(F)c(F)c(F)c(F)c23)c(OC)c1	n
c1ccc(Nc2nc3c(s2)Cc2ccccc2-3)cc1	n
CC(=O)Oc1ccc(-c2nc3ccc(C(=O)O)cc3s2)cc1	n
CC(OCc1ccccc1)C(NC(=O)OC(C)(C)C)C(=O)NCc1ccccc1 (stereo not drawn)	n
COc1cccc(C2=NN3C(C2)c2cc(Br)ccc2OC3c2cccnc2)c1 (stereo not drawn)	7.2
COC(=O)C1=C(Nc2ccccc2NS(=O)(=O)c2ccc(C(F)(F)F)cc2Cl)CSC1	n
SMILES	Dicer inh
Cn1ccnc1SCCS(=O)(=O)c1ccccc1	n
C=CCn1c(=S)sc2c(=O)n(/N=C/c3ccc(Cl)cc3Cl)c(C)nc21	n
CCC(C)OC(=O)Cn1nnc2sc3c(c2c1=O)CCC(C)C3 (stereo not drawn)	n
Cc1cc(NC(=O)c2ccc(Cl)cc2Cl)n(C(C)(C)C)n1	n
CN1CCN(S(=O)(=O)c2ccc3ccccc3c2)CC1	n
CCN(CC)C(=S)NC(=S)c1ccc(C)cc1	16
CCCC1=C(C(=O)OCC)C(c2ccccc2F)n2c(nc3ccccc32)N1 (stereo not drawn)	n
COc1ccc(C2CC(=O)c3cnc(N4CCN(Cc5ccc6c(c5)OCO6)CC4)nc3C2)cc1 (stereo not drawn)	n
Fc1cccc(Cl)c1CSc1nnc(C2CC2)n1-c1ccc(Cl)cc1	n
Cc1cc(NC(=O)CSc2nnc3c4ccccc4n(C)c3n2)no1	n
Fc1ccc2c(c1)-c1c(cnc3ccc(Cl)cc13)CO2	n
CCCC12CN(C(=O)CC)CC(CCC)(CN(C(=O)CC)C1)C2=O	n
CSc1sc(C#N)c2c1C(=O)/C(=C/N(C)C)CC2	n
